Measured values published in PubChem BioAssay.
Active and inactive are the calls of the source.

Assays:
[1] = tested on: Plasmodium falciparum Sir2 (PF13_0152, Sir2A); test: pfSir2 binders on small-molecule microarrays, primary screen, biochemical, small-molecule microarray, 635 nm fluorescence (AID 1098); conditions: small-molecule microarray binding, fluorescence 635 nm; higher = more signal;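 note: score merges spot fluorescence intensity with its signal-to-noise ratio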
[2] = small-molecule microarray binders of probe aDKK1, primary screen, biochemical, biotinylated probe, 635/667 nm fluorescence (AID 1099); conditions: higher = more signal;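 note: score merges 667nm spot fluorescence with signal to noise across triplicate slides; reference of the scale not given here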
[3] = small-molecule microarray binders of probe aCHRDL2, primary screen, biochemical, biotinylated probe, 635/667 nm fluorescence (AID 1100); conditions: higher = more signal
[4] = splicing luciferase reporter signal modulators, primary screen, spliceosome inhibition project, cell-based, HEK293, splice +/- reporter (AID 1101); conditions: luminescence, 24 h, higher = more signal, called active from +8 up or from −8 down;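 note: HEK293 cells carrying a splicing-competent luciferase reporter gene; test concentration not given here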
[5] = target: Fibroblast growth factor 10 (Homo sapiens) (UniProt O15520); test: FGF10 binders on small-molecule microarrays, primary screen, biochemical, small-molecule microarray, 635 nm fluorescence (AID 1102); conditions: FGF10 binding, fluorescence 635 nm, higher = more signal
[6] = tested on: glycogen synthase kinase-3 (GSK3A per assay name; protocol says GSK3B); test: GSK3 binders on small-molecule microarrays, primary screen, biochemical, small-molecule microarray, 635 nm fluorescence, GSK3A (AID 1103); conditions: small-molecule microarray binding, fluorescence 635 nm; higher = more signal; note: the record names both GSK3A and GSK3B
[7] = target: Epidermal growth factor receptor (Homo sapiens) (UniProt P00533); test: EGFR binders on small-molecule microarrays, primary screen, biochemical, small-molecule microarray, 635 nm fluorescence (AID 1104); conditions: EGFR binding, higher = more signal;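 note: score merges 667 nm emission intensity with spot signal to noise over triplicate slides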
[8] = target: Follistatin-related protein 3 (Homo sapiens) (UniProt O95633); test: FSTL3 binders on small-molecule microarrays, primary screen, biochemical, small-molecule microarray, 635 nm fluorescence (AID 1105); conditions: FSTL3 binding, higher = more signal;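 note: score merges emission near 667 nm and signal to noise per printed spot across three slides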
[9] = target: Dickkopf-related protein 1 (Homo sapiens) (UniProt O94907); test: DKK1 binders on small-molecule microarrays, primary screen, biochemical, small-molecule microarray, 635 nm fluorescence scan (AID 1106); conditions: DKK1 binding, higher = more signal;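 note: score merges emission near 667 nm with signal to noise over three replicate slides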
[10] = tested on: Inhibin beta A chain (activin A); test: INHBA (activin A) binders on microarrays, primary screen, biochemical, small-molecule microarray, 635 nm fluorescence scan (AID 1107); conditions: small-molecule microarray binding, higher = more signal;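 note: mouse activin A protein probed at 4.33 µg/mL on printed slides; score merges bound-protein fluorescence near 667 nm with spot signal-to-noise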

Follistatin-related protein 3 (Homo sapiens), sequence (O95633 whole entry, looked up): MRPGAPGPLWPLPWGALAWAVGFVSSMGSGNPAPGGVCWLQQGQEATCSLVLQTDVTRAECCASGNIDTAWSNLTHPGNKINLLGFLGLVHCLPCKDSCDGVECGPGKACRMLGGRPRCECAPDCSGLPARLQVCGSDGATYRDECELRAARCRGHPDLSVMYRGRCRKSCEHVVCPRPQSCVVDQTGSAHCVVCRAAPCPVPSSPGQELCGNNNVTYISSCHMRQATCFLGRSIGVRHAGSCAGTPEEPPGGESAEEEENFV
Dickkopf-related protein 1 (Homo sapiens), sequence (O94907 whole entry, looked up): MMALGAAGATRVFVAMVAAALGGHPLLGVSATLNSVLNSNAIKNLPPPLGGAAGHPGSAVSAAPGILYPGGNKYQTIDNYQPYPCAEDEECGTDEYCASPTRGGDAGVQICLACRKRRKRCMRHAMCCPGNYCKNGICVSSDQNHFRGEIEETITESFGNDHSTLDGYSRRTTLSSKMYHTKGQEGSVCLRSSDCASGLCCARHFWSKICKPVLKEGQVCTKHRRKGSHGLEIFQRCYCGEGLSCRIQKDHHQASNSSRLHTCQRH
Fibroblast growth factor 10 (Homo sapiens), sequence (O15520 whole entry, looked up): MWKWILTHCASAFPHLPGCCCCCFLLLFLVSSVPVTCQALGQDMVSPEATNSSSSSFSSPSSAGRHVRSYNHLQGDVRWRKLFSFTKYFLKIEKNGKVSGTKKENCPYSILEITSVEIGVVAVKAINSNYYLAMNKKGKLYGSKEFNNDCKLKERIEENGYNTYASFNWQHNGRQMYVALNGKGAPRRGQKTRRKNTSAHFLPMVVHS
Epidermal growth factor receptor (Homo sapiens), sequence (P00533 whole entry, looked up): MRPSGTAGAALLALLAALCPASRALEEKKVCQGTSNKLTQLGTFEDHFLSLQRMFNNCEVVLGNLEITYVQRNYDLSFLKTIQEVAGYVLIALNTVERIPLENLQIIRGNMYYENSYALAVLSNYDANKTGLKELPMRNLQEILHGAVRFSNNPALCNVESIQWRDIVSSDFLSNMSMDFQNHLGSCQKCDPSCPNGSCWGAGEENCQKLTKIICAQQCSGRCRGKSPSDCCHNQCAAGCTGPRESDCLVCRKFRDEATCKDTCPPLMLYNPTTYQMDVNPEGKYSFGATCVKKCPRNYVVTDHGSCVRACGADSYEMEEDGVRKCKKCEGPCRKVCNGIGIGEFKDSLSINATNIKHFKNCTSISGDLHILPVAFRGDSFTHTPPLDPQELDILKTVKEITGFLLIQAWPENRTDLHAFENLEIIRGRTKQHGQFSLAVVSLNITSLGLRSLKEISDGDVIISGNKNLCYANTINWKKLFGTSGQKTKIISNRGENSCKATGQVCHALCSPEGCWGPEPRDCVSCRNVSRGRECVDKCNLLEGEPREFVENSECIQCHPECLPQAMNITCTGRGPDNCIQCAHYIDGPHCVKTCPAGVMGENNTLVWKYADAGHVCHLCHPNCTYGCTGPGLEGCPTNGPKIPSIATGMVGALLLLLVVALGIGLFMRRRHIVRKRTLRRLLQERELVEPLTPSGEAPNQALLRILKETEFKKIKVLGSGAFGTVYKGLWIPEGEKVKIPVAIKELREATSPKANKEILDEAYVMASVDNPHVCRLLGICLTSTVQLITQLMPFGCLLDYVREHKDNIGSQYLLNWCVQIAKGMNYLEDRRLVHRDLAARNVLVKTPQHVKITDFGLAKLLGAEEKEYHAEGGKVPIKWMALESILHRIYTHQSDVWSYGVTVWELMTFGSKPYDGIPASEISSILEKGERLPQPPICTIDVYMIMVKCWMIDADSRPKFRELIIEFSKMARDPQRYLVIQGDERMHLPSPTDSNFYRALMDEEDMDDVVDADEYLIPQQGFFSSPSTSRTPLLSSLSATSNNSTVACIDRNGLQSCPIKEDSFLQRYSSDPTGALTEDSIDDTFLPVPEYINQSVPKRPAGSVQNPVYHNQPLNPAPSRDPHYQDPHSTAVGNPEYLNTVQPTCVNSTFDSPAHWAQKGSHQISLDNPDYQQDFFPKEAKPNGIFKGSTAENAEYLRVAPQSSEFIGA

SMILES	composite z-score [1]	composite z-score [2]	composite z-score [3]	z-score [4]	composite z-score [5]	composite z-score [6]	composite z-score [7]	composite z-score [8]	composite z-score [9]	composite z-score [10]
O=C1OCC=C[C@H]2OC34C=CCN(c5ccc(Cl)cc5)C(=O)[C@H]3N(CCCCCO)C(=O)[C@@H]4[C@@H]12 (stereo not given in full)	0.311	-0.204	0.822	-0.784 (inactive)	-1.23	-1.26	-1.44	-1.51	-1.22	-0.262
CC(C)N1CC=CC23O[C@@H]4C=CCCOC(=O)C4[C@H]2C(=O)N(CCO)[C@@H]3C1=O (stereo not given in full)	0.154	-0.377	-0.0034	-1.22 (inactive)	0.107	-0.504	-0.458	-0.762	-0.155	-0.101
CC(C)C(CO)N1C(=O)[C@]2(C)C3C(=O)OCCC/C=C\[C@H]3OC23C=CCN(c2ccc(Cl)cc2)C(=O)[C@@H]13 (stereo not given in full)	1.11	-0.095	0.38	0.242 (inactive)	-0.382	-0.028	-0.599	-0.518	-0.821	0.717
O=C(CS)NCCCCCCNC(=O)[C@@H]1C[C@@H]2C(=O)N3CCC[C@H]3C(=O)N2[C@@H]1c1cccc(OCCO)c1	1.62	0.0302	0.396	-1.77 (inactive)	0.964	0.896	0.559	0.704	0.426	0.653
COc1ccc([Si](C)(C)[C@H]2[C@H](CCn3cc([C@H](O)c4ccccc4)nn3)O[C@@]3(C(=O)N(Cc4ccc(N5CCOC5=O)cc4)c4ccccc43)[C@@H]2C)cc1	-0.215	0.555	0.282	-0.372 (inactive)	-1.23	-2.18	-0.228	-1.54	-0.958	-0.794
COC1(C)CN(Cc2ccccc2Br)[C@H](/C=C/c2ccccc2)[C@H](Cc2ccccc2)O1 (stereo not given in full)	-0.525	-0.383	-0.0981	-0.792 (inactive)	-0.258	-0.629	-0.383	-0.478	-1.04	-0.19
Cc1ccc(S[C@]2(C(=O)NC(C)C)CC(=O)N(Cc3ccccc3C(F)(F)F)[C@@H]2c2ccc(CO)cc2I)cc1	1.29	0.386	1.09	-1.42 (inactive)	-1.41	-1.1	-1.64	-1.29	-1.7	0.889
COc1ccc(CCNC(=O)[C@@]2(Sc3ccc(C)cc3)CC(=O)N(Cc3cc(C(F)(F)F)cc(C(F)(F)F)c3)[C@@H]2c2ccc(CO)cc2I)cc1	1.15	0.277	0.901	-0.871 (inactive)	-0.447	-0.223	-1.06	-0.0666	-0.744	0.533
Cc1c(NC(=O)/C(C#N)=C/C=C/c2ccccc2[N+](=O)[O-])c(=O)n(-c2ccccc2)n1C	1.03	-0.0194	0.147	4.71 (inactive)	0.386	0.417	0.187	0.71	0.446	0.0089
COC(=O)Cn1c(C(=O)N2CCCC2)cc2c1C[C@H]1CN(C(=O)c3ccccc3)[C@@](Cc3ccc(F)cc3)(C(=O)OC)[C@@H]21	0.643	0.222	-0.0982	-1.13 (inactive)	-0.134	-0.576	0.588	0.412	-0.181	0.675
O=C1NC(=O)C2C1C=CC(C(O)c1cc(C(F)(F)F)cc(C(F)(F)F)c1)N2Nc1ccc(Cl)cc1Cl (stereo not given)	0.314	0.853	0.824	0.916 (inactive)	0.336	-0.514	-0.66	-0.0146	-0.953	0.701
NCCCCCNC(=O)[C@@H]1C[C@@H]2C(=O)N[C@@H](CCCCN)C(=O)N2[C@@H]1c1cccc(OCCO)c1	0.858	1.24	0.826	-0.107 (inactive)	0.699	0.642	-0.0511	1.44	0.969	0.428
COc1cc2c(cc1O)C(C)N(Cc1cc3c(cc1Br)OCO3)CC2 (stereo not given)	1	0.623	0.749	-0.363 (inactive)	-0.0175	-1.11	-0.277	-0.475	-0.165	0.561
CCCN1C(=O)[C@]2(Cc3ccccc3)N=C(c3ccc(OCCCO)cc3)O[C@@H]2c2ccccc21	1.25	0.206	0.41	-1.41 (inactive)	1.24	1.32	0.642	0.928	0.223	0.808
CC(C)C(O)C1C=CC2C(=O)N(C)C(=O)C2N1Nc1ccccc1 (stereo not given)	0.778	1.36	0.598	1.01 (inactive)	0.943	0.686	-0.0756	0.439	0.4	0.742
CCOC(=O)C[C@H]1[C@H](OC(=O)c2ccc(-c3ccccc3)cc2)[C@@H](NC(=O)c2ccc3ccccc3c2)c2cc(OCCCO)ccc2N1C(=O)c1ccc2ccccc2n1	0.33	-0.0069	0.221	-0.634 (inactive)	0.577	0.439	0.098	0.458	0.426	0.31
CCN(CC)c1ccc(N2CC=CC34O[C@@H]5/C=C\CCC(C)OC(=O)C5[C@H]3C(=O)N(CCO)[C@@H]4C2=O)cc1 (stereo not given in full)	0.752	-0.18	0.477	0.00168 (inactive)	-0.736	-0.565	-0.968	-0.421	-0.771	0.907
